Compound activity as filed in PubChem BioAssay.
Hits are enriched below; roughly 3% of the tested compounds scored in any of these assays.
LmPK inhibitor = blocks Leishmania mexicana pyruvate kinase activity; Potency, µM (doses to about 57.5 µM), inactives show at the highest dose activity change, negative = inhibition, actives largely listed as inhibitors; Q27686; purified LmPK, Kinase-Glo ATP luminescence, 1 h; hit rate 0.37% among 290,000; AID 1721
Target sequence (Q27686 whole entry, looked up): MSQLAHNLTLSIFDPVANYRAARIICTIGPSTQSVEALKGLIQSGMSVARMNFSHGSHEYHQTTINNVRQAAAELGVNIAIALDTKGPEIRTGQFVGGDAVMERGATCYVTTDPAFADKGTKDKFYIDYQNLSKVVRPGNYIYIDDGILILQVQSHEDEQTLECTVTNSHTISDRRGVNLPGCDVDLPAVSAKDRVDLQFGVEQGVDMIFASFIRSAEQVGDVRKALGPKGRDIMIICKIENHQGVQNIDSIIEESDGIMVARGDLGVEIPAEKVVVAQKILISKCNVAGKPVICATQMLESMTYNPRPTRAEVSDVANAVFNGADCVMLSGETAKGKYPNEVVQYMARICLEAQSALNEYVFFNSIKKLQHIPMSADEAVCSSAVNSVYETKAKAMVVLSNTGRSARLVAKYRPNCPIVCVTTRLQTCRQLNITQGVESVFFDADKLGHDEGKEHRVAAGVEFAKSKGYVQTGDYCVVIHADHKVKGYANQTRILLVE
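Pyruvate kinase activity monitored as ATP production (luciferase luminescence). Conditions: 0.1 nM enzyme, 0.5 mM PEP, 0.1 mM ADP, 1 h, RT; normalized against uninhibited and no-enzyme wells.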
Sm TGR block = blocks Schistosoma mansoni thioredoxin glutathione reductase | Q962Y6 | purified TGR, DTNB reduction, TNB absorbance 405 nm | Potency, µM (titrated, usually from 114 µM), inactives show at the highest dose activity change, negative = inhibition, actives largely listed as inhibitors | hit rate 3% among 360,000 | AID 485364; further: nearly all actives have a fitted effect of over 60% in size
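TGR 20 nM + NADPH 100 uM (dispensed conc.), cpd preinc 15 min RT; start with NADPH (500 uM addition) then DTNB (15 mM addition). Kinetic TNB absorbance, 405 nm filter. Four-parameter Hill fit across titration.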
Tb PYK inh = blocks Trypanosoma brucei pyruvate kinase. Q57TT1. TbPYK enzyme, Kinase-Glo Plus ATP luminescence, 45 min. Potency, µM (highest dose often 76.8 µM), for inactives: at the top dose activity, negative = inhibition, hits mostly inhibitors. hit rate 0.12% among 410,000; further: nearly all actives have a fitted effect of over 50% in size
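Readout: single end-point luminescence (Kinase-Glo Plus, 10 min). Reaction conditions were TbPYK/substrate plus 130 uM ADP, 45 min at RT, pH 7.2 TEA buffer. No-enzyme wells served as controls, and data were normalized before concentration-response fitting.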
RE007 growth inh = less growth of the S. pombe RE007 Vpr strain; S. pombe RE007 Vpr strain, BacTiter-Glo ATP luminescence, 24 h; Potency, µM (top dose mostly 92.2 µM), for inactives: at the highest dose activity change, negative = less growth, usual class: inhibitors; hit rate 0.21% among 360,000; active means well fitted falling curve with a large enough effect; inconclusive means small, poorly fitted or top-dose-only effect; inactive means no such curve, though single readings can be large or run the other way; further: nearly all actives have a fitted effect of over 50% in size
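Fission yeast RE007 carrying one integrated HIV-1 vpr copy, seeded at OD 0.01 in PMG+AL medium with 23 nL pinned compound. Grown 24 h at 30 degrees; viability read by BacTiter-Glo luminescence after 5 min.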
Active calls of the source: *; ? = inconclusive; · = no result given; [ ] = remark or other dose. Unless noted, the call rests on the fitted dose curve; in most records, active means well fitted curve in the direction sought with a large enough effect; inconclusive means small, poorly fitted or top-dose-only effect, or another doubt; inactive means no such curve, though single readings can be large; an effect the other way counts as inactive or inconclusive. On the % scale 0 is the no-effect control and ±100 the full control effect; potency means the concentration at half of the fitted maximal effect.

SMILES | LmPK inhibitor | Sm TGR block | Tb PYK inh | RE007 growth inh
Cc1ccc(-c2cc(C(F)F)nc(NCC3CCCO3)n2)cc1 (configuration not stated) | 2% | -6% | -16% | 20µM*
CCCn1cnc2c(c1=O)c1nc3ccccc3nc1n2CCC1=CCCCC1 | 4% | -3% | · | ·
O=C(O)C(c1ccccc1)N1C(=O)/C(=C\c2ccc(-c3ccc(Br)cc3)o2)SC1=S (configuration not stated) | -1% | ? | -7% | ·
CCC1CN(C(=O)N2CCC(C(=O)NCCCc3ccccc3)CC2)c2ccccc2O1 (configuration not stated) | · | 7% | -4% | ·
C=Cc1ccc(Cn2c(C)c(C(=O)NCc3cccc(C)c3)sc2=O)cc1 | · | · | -12% | 10%[18.4 µM]
COc1ccc(C(=O)NC(=S)NCc2ccco2)cc1Br | 3% | 50µM* | 9% | -27%
O=C(CCC1N=C2c3ccccc3N=C(SCc3ccc(F)cc3)N2C1=O)NCc1ccco1 (configuration not stated) | 3% | 25µM* | -1% | 1%
CC(NC(=O)C1CCN(C(=O)N2CCOc3ccc(Cl)cc32)CC1)c1ccccc1 (configuration not stated) | · | 8% | -14% | ·
O=C(c1ccc(NC(=S)Nc2ccc(Cl)c(Cl)c2)cc1)N1CCCC1 | -1% | ? | 16% | -20%
Cc1ccc(Sc2c(C(=O)NCc3ccccc3C)[nH]c3ccccc23)cc1 | · | 0% | 4% | ·
Cc1cc(C)c(C(=O)NCC(=O)c2ccccc2)c(C)c1 | · | · | -1% | -11%
Cc1cc(C(=O)CCl)c(C)n1CCc1ccccc1 | 1% | 8.9µM* | 4% | -10%
C=CCN1C(=O)C(CC(C)C)NC1=S (configuration not stated) | · | · | -2% | ·
Cc1csc(NC(=O)Cc2ccc(Br)cc2)n1 | 10% | 23% | -4% | 4%
COc1ccc(C(C)=O)cc1CSCc1cc(C(C)=O)ccc1OC | 0% | 5% | 7% | 2%
CN(C)CCCN1C(=O)c2cccc3c(Br)ccc(c23)C1=O | 6% | 8.9µM* | -2% | -12%
Cc1ccc(/C=C/C(=O)Nc2cccnc2)o1 | -15% | 8.9µM* | 28µM* | -3%
CCc1ccc(NC(=O)C(=O)N/N=C(\C)CC(=O)Nc2ccc(OC)cc2)cc1 | 1% | 45µM* | 2% | 7%
COC(=O)C1=C(C)N(Cc2ccccc2)C(=O)/C1=C\c1ccco1 | -6% | 8.9µM* | -8% | 8%
Cc1cn(-c2cc(NC(=O)c3ccc(C)c(Nc4nccc(-c5cccnc5)n4)c3)cc(C(F)(F)F)c2)cn1 | · | · | -1% | ·
CC(=O)NNc1nc(-c2ccc(C)cc2)cs1 | -8% | ? | 2% | 155%
COc1ccc(C(=O)CN2CCN(c3ccc(F)cc3)CC2)cc1OC | 0% | 35µM* | -17% | -23%
COc1ccc(C(=O)CCN2CCN(c3ccc(OC)cc3)CC2)cc1 | -7% | 0% | 6% | ?
O=c1[nH]nc(CNc2ccc(O)cc2)c2ccccc12 | -9% | 35µM* | -16% | -16%
Cc1cn2c(=O)cc(COC(=O)c3ccc(NC(=O)c4ccc(C(C)(C)C)cc4)cc3)nc2s1 | · | 0% | 1% | ·
SMILES | LmPK inhibitor | Sm TGR block | Tb PYK inh | RE007 growth inh
COc1ccc(N2C(=O)CC(Sc3nc4ccccc4s3)C2=O)cc1OC (configuration not stated) | 3% | 8.9µM* | -18% | -25%
N#Cc1ccccc1C[C@H](N)C(=O)NC[C@H]1O[C@@H](n2ccc(N)nc2=O)[C@H](O)[C@@H]1O | · | · | -4% | 6%
Cc1ccc(C)c(-n2c(-c3ccncc3)n[nH]c2=S)c1 | 20µM* | 1% | ? | 3%
Cc1ccc(-c2nc(N)s[n+]2-c2ccccc2)cc1 | 32µM* | -27% | ? | 3%
O=[N+]([O-])c1c(Nc2ccc(O)cc2)cc(Cl)c2nonc12 | 0% | 0.32µM* | 1% | ·
O=C(c1ccc(Cl)cc1)c1ccccc1C(=O)N1CCOCC1 | -2% | 3% | -7% | -11%
O=C1C2C3C=CC(C3)C2C(=O)N1CNc1ccc(O)cc1 (configuration not stated) | -3% | 45µM* | · | ·
COc1cc(/C=C/C(=O)OC(C)C(=O)Nc2ccc(Cl)cn2)ccc1OC(F)F (configuration not stated) | · | · | 13% | -7%
COc1ccc(C2C3=C(CCCC3=O)Nc3ccc4ncccc4c32)cc1OC (configuration not stated) | 6% | 20µM* | -1% | 8%
Cc1cccc(N2CCN(C(=O)c3ccc4c(c3)N(Cc3ccccc3)C(=O)c3ccccc3S4(=O)=O)CC2C)c1 (configuration not stated) | · | -6% | -8% | ·
CCN1C(=O)C2(C(C(=O)c3cc4ccccc4o3)=C(O)C(=O)N2CCCN(C)C)c2ccccc21 (configuration not stated) | 3% | ? | -4% | 10%
